AI-2 QS modul: Vibrio harveyi AI-2 quorum sensing modulators, primary screen, JMH597 strain, luminescence/OD600 ratio; activity change, % at 7.5 µM; Vibrio harveyi JMH597 AI-2 luminescence/OD600 ratio, 9 h; hits give low values; strain lacks LuxN and CqsS sensors; 0 = neutral-control median; 300,000 tested, 0.4% active; in the data active = activity change below about -75%, passing the limit was not always enough;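 also: luminescence divided by OD600 gain over 9 h not by final OD600 alone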
PG9 Ab binder: binders of HIV-1 gp120 antibody PG9, primary screen, biochemical, TR-FRET | TR-FRET gp120-PG9 antibody binding | AID 624416, 2012 | HIV-1 gp120 / PG9 antibody interaction | inhibition, % at 6.7 µM | 360,000 tested, 0.43% active; in the data active = inhibition above about 8.5%
HSF1 inh: HSF1 inhibitors in luciferase reporter cells, primary screen, cell-based, NIH3T3, luminescence; NIH3T3-HGL HSE-luciferase, MG132-induced, luminescence 8 h; hits give low values; activity change, negative = inhibition, % at 7.5 µM (by protocol); 300,000 tested, 0.77% active; AID 2098, 2009;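 active = more than half of replicate wells show activity change below -50%, luminescence cut by over half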;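 also: luciferase reports HSF-1 transcriptional activity via heat shock element; 0% = median of DMSO wells and -100% = zero luminescence signal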
FXN GAA850 act: FXN promoter activators, primary screen, cell-based, luciferase luminescence, HEK293 lucGAA850; HEK293 lucGAA850 FXN promoter luciferase reporter, 24 h; percent of 10 µM SAHA response; activation, % at 6 µM; 360,000 tested, 0.56% active; AID 540364, 2011;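 active = activation above the average of all compounds screened plus 3 SD, cutoff fixed separately per campaign, cut at about 7.5% in these data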;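 also: 0% = DMSO wells and 100% = 10 µM SAHA wells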
HSP90 refold inh: HSP90 inhibitors, primary screen, cell lysate, luminescence | 290,000 tested, 0.91% active | Rabbit reticulocyte lysate, luciferase refolding luminescence, 3 h | Heat shock protein HSP 90 (rabbit reticulocyte lysate; luciferase refolding) | inhibition, % at 5.6 µM | AID 1789, 2009;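 active = inhibition above the screen-wide mean plus 3 SD, computed separately per campaign, cut at about 16% in these data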;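 also: 0% = DMSO wells and 100% = 60 µM geldanamycin wells; inhibitors lower the luminescence because luciferase stays unfolded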
SMARCA2 act: SMARCA2 (BRM) function activators, primary screen, cell-based, luminescence, high throughput. 370,000 tested, 1% active. activation, % at 9.1 µM. MG213 cells, MMTV-luciferase reporter, dexamethasone, overnight; in the data active = activation above about 7.8%;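 also: 0% = vehicle wells and 100% = reference activator wells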
An asterisk follows results filed as active; i = inactive; x = no result shown. Rows were chosen to be rich in hits. Some 3.4% of all compounds tested hit in one or more screens of this group.

SMILES	AI-2 QS modul	PG9 Ab binder	HSF1 inh	FXN GAA850 act	HSP90 refold inh	SMARCA2 act
NC(=O)c1cc(N2C(=O)C=CC2=O)ccc1Cl	-82*	x	0	0	-1	x
CCOC(=O)C1CSCCS(=O)(=O)N1Cc1ccc(F)cc1 (stereo unspecified)	x	1	x	x	x	3
CC(=O)Nc1ccc(N=NN2CCOCC2)cc1	-88*	-2	-5	4	4	1
O=C(O)c1ccc(CN2C(=O)c3cccc4c([N+](=O)[O-])ccc(c34)C2=O)cc1	10	x	-83*	-1	4	x
O=[N+]([O-])c1nn(-c2ccc3c(c2)OCCO3)n(O)c1=Nc1ccc(Cl)cc1	6	0	-79*	-19	9	-9
O=C(NCc1ccc(Cl)cc1)OCCN1C(=O)CCC12CCC(c1ccccc1)CC2 (stereo unspecified)	x	x	x	x	x	-4
COC(=O)Cc1nnn2c1[C@@H](C)[C@@H](c1ccccc1Br)OC[C@@H]2c1ccccc1	x	-1	x	x	x	-4
COc1cccc(CN(C)CCCn2cnc3c(SC)ncnc32)c1	x	-1	x	0	x	-6
Nc1ccc2oc(C3CCCCC3)nc2c1	4	1	-91*	3	-2	-2
CCOC(=O)C1=C(C(=O)OCC)C2N(Cc3ccc(Br)cc3)c3ccccc3[C@@]23C[C@@H](C(=O)OC)N(S(=O)(=O)c2ccc(Br)cc2)C3=N1 (stereo partly specified)	x	-3	x	x	x	-1
COc1ccc(CN(CCN2CCOCC2)C(=O)c2ccc(F)cc2Cl)cc1OC	x	x	x	x	x	-7
COc1ccc(-c2nnc(SCC(=O)NN=C/C=C\c3ccco3)n2-c2ccc(OC)cc2)cc1	x	x	x	x	x	-2
CC(C)Cc1ccc(C#N)c(SCC(N)=O)n1	22	-1	-59*	2	-3	2
Cc1ccc2nc(-c3cccc(Cl)c3)c(Cc3cccc(Cl)c3)n2c1	x	0	x	x	x	2
O=C(NCc1ccccc1Cl)C1CCCN(c2nc3ccsc3c(=O)s2)C1 (stereo unspecified)	14	x	-1	x	0	x
Cc1nc(NC(=O)/C=C/c2ccc(Cl)cc2Cl)sc1C(=O)N(C)C	26	2	-76*	0	-1	-2
C#CCNC(=O)C[C@H]1C[C@@]2(C(=O)OC)C(=C[C@H](C(C)(C)C)O[C@@H]2C)N(Cc2ccccc2)C1=O	x	1	x	x	x	-1
CCCC(=O)OC12CCCN(C1)/C(=C/c1ccc(C#N)cc1)C2 (stereo unspecified)	x	x	x	x	x	-4
Fc1ccc(-c2cnn3c(-c4cccs4)ccnc23)cc1	8	-2	-24	7	0	2
CC(C)(C)c1nn(-c2ccccc2)c2[nH]c(=O)c(CNCc3ccco3)cc12	18	-1	-6	0	-4	-3
CCCOc1ccc(/C=N/Nc2ccccc2[N+](=O)[O-])c(O)c1	18	-2	-69*	-9	3	0
O=C(NNC(=O)C12CC3CC(CC(C3)C1)C2)c1cnccn1	29	-1	-9	0	-4	-5
O=C(Nc1nncs1)c1cc2c(s1)CCC2	30	0	25	0	-1	1
O=[N+]([O-])c1nn(-c2ccc3c(c2)OCCO3)n(O)c1=Nc1ccccc1	70	-1	-89*	-14	2	-11
O=C(NCC1CCCO1)c1c(O)c2ccccc2[nH]c1=O (stereo unspecified)	4	-2	4	1	0	2
SMILES	AI-2 QS modul	PG9 Ab binder	HSF1 inh	FXN GAA850 act	HSP90 refold inh	SMARCA2 act
COc1cc(C(=O)Nc2nc3ccccc3s2)ccc1OCc1c(C)noc1C	x	11*	13	-1	0	0
CC(C)(C)c1ccc(/C=N/N2C(=O)CSC2=S)cc1	41	-2	-77*	-4	4	-5
CCCCNC(=O)/C=C/c1cccs1	2	-2	5	2	1	-1
c1ccc(Cc2nc3ccccc3o2)cc1	10	2	-81*	4	10	1
O=C(CSc1ccc(Br)cc1)Nc1ccccc1N1CCOCC1	24	-2	-77*	1	1	-3
O=C1C=C(c2cccc3c2Oc2ccccc2S3)C[C@@H](c2ccc3c(c2)OCO3)C1	x	-1	x	x	x	1
CC(=O)c1cccc(Nc2nc(-c3cccc([N+](=O)[O-])c3)cs2)c1	2	2	-9	8.0*	2	5
CCSc1nnc(-c2ccc(S(=O)(=O)NCc3cccs3)cc2)o1	16	x	-68*	0	0	x
CC(C)CC1OC(C(C)C)Cc2[nH]c(=S)[nH]c(=O)c21 (stereo unspecified)	x	0	x	x	x	-1
Cc1ccccc1N(C)C(=O)Cn1nnc(-c2ccccc2F)n1	x	x	x	x	x	-6
O=C(O)C1C2C=CC(O2)C1C(=O)Nc1ccc2c(c1)OCCO2 (stereo unspecified)	4	x	-74*	x	10	x
CC1(C)OC(=O)C2=C(C[C@@H](C3CCCCC3)O[C@H]2c2ccccc2)O1	x	0	x	x	x	-1
CCC(C)Cn1cnc2c(SCc3ccccc3F)nc(N)nc21 (stereo unspecified)	x	-2	x	5	x	5
O=C(Nc1ccccc1N1CCCCC1)C1CCN(S(=O)(=O)c2ccccc2C(F)(F)F)CC1	21	0	-58*	-1	x	-2
c1ccc2c(c1)CC1(CCCCC1)n1nnnc1-2	17	-1	-59*	-3	-1	-3
COc1ccc(C=C2NC(=S)NC2=O)cc1	x	-11	x	0	x	-1
Cn1c(O)c(/C=N/Nc2ccccc2)c(=O)n(C)c1=O	-17	-4	-7	-2	16*	2
COC(=O)c1ccc(N2CCN(C(C)=O)CC2)c(NC(=O)COc2ccccc2C)c1	27	1	-64*	2	8	-1
O=C(C=Cc1ccccn1)c1ccccc1	x	-1	x	5	x	1
CN1CCN(Cc2nc3ccccc3c(=O)n2Cc2nc(-c3cccc([N+](=O)[O-])c3)cs2)CC1	x	-1	x	-2	-3	1
Cc1cc(/C=C2/C(=O)NN(c3ccccc3)C2=O)c(C)n1-c1cccc(O)c1	-3	-4	-63*	-7	14	-2
